Reference: PubChem BioAssay (NCI)
This is part of a sample that, as a whole, favours compounds with a hit. Of some 79,000 tested, about 15% had one in any assay. Unmarked numbers belong to inactive results. The source made the active and inactive calls. No stated cut-off is given here; in the data, active means growth inhibition above about 70%; inactive means the rest.

Test: NCI Yeast Anticancer Drug Screen. Data for the sgs1 strain (AID 173);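 further: 0% = growth of vehicle-only control cultures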
Details: S. cerevisiae sgs1 mutant, hits give high values
Method: Growth inhibition of yeast strains with defined genetic alterations is measured as a screen for potential anti-cancer activity. Selected strains with alterations in DNA damage repair or cell cycle control were exposed to compounds and growth inhibition was measured relative to vehicle treated controls. The strain used in this assay is sgs1

## Nc1ncncc1C(C1=C(O)COC1=O)C1=C(O)COC1=O
At 1.2 µM
  growth inhibition: 3%
At 3.7 µM
  growth inhibition: 3%
At 11.0 µM
  growth inhibition: 3%
At 33.0 µM
  growth inhibition: 2%
At 100.0 µM
  growth inhibition: -1%

## CCCCCCc1cc(C(=O)OC/C(C)=N/NC(N)=O)c2ccccc2n1
At 1.2 µM
  growth inhibition: -4%
At 3.7 µM
  growth inhibition: -4%
At 11.0 µM
  growth inhibition: -6%
At 33.0 µM
  growth inhibition: -5%
At 100.0 µM
  growth inhibition: -4%

## O=C(Cc1csc2[n+]1C(=O)/C(=C/c1ccc(Cl)cc1)S2)Nc1ccccc1
At 1.2 µM
  growth inhibition: 2%
At 3.7 µM
  growth inhibition: 11%
At 11.0 µM
  growth inhibition: 32%
At 33.0 µM
  growth inhibition: 72% (active)
At 100.0 µM
  growth inhibition: 89% (active)

## S=C(N/N=C(/c1ccccc1)c1ccccn1)N1CCCCCC1
At 1.2 µM
  growth inhibition: 4%
At 3.7 µM
  growth inhibition: 10%
At 11.0 µM
  growth inhibition: 11%
At 33.0 µM
  growth inhibition: 10%
At 100.0 µM
  growth inhibition: 7%

## [O-][n+]1c2ccc(O)cc2nc2ccc(Cl)cc21
At 1.2 µM
  growth inhibition: 4%
At 3.7 µM
  growth inhibition: 10%
At 11.0 µM
  growth inhibition: 26%
At 33.0 µM
  growth inhibition: 46%
At 100.0 µM
  growth inhibition: 59%

## O=C1OC(=O)C2CCCC3CCCC1C32 (stereo not given)
At 1.2 µM
  growth inhibition: 26%
At 3.7 µM
  growth inhibition: 78% (active)
At 11.0 µM
  growth inhibition: 93% (active)
At 33.0 µM
  growth inhibition: 94% (active)
At 100.0 µM
  growth inhibition: 98% (active)

## CN(C)Cc1cc(N=Nc2ccc(Cl)cc2)cc(CN(C)C)c1O
At 1.2 µM
  growth inhibition: 4%
At 3.7 µM
  growth inhibition: 8%
At 11.0 µM
  growth inhibition: 15%
At 33.0 µM
  growth inhibition: 26%
At 100.0 µM
  growth inhibition: 95% (active)

## CC(=O)Nc1ccc(/C=C(\C#N)c2ccc(C)cc2)cc1
At 1.2 µM
  growth inhibition: -21%
At 3.7 µM
  growth inhibition: -19%
At 11.0 µM
  growth inhibition: -23%
At 33.0 µM
  growth inhibition: -13%
At 100.0 µM
  growth inhibition: -17%
